PKM2 inhibitor – qHTS Assay for Inhibitors of Human Muscle isoform 2 Pyruvate Kinase; purified PKM2, ATP generation, Kinase-Glo luminescence; 260,000 tested, 0.058% active; AID 1634, 2009; Pyruvate kinase PKM (Homo sapiens), P14618; Potency, µM (series often up to 57.5 µM), usual class: inhibitors; note: nearly all actives have a fitted effect of over 60% in size
Target sequence (P14618 whole entry, looked up, canonical isoform): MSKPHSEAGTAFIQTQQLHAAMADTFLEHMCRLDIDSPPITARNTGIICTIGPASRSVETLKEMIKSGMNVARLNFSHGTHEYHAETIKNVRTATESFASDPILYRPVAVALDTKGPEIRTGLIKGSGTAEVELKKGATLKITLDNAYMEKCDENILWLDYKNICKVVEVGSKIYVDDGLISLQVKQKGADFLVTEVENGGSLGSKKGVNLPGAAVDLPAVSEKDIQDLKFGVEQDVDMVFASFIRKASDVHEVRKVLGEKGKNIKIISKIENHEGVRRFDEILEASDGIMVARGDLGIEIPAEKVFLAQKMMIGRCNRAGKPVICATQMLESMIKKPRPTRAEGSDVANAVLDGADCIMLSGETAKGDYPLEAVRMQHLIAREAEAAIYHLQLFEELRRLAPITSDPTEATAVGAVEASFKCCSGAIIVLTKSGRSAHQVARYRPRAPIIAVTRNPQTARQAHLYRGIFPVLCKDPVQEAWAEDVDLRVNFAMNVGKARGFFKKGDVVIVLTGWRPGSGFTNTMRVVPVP
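Coupled luciferase luminescence (Kinase-Glo) detects ATP generated from 0.1 mM ADP and 0.5 mM PEP in imidazole buffer pH 7.2 with KCl, MgCl2; 1 h at room temperature. Enzyme at intermediate activity; normalized to uninhibited and no-enzyme controls.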
PKM2 inh dose – Confirmation Concentration-Response Assay for Inhibitors of Human Muscle isoform 2 Pyruvate Kinase | shares compounds with PKM2 inhibitor | Potency, µM (series often up to 57.5 µM), most hits filed as inhibitors | 55 tested, 50% active | AID 2263, 2010 | purified hPK-M2, Kinase-Glo ATP luminescence, 1 h
FLuc counter – Secondary assay for Inhibitors of Human Pyruvate Kinase M2 isoform: FLuc Counterscreen | shares compounds with PKM2 inhibitor | Kinase-Glo firefly luciferase, luminescence, 8 min | Potency, µM (series often up to 57.5 µM), actives largely listed as inhibitors | 55 tested, 30% active
PKM2 LDH couple – Secondary assay for Inhibitors of Human Pyruvate Kinase M2 isoform | Potency, µM (top dose mostly 57.5 µM), usual class: inhibitors | AID 2267, 2010 | shares compounds with PKM2 inhibitor | purified hPK-M2, LDH-coupled NADH fluorescence kinetic | 55 tested, under 10 active
Each line names hits and unclear results; the compound was inactive in the other large screens (follow-up assays come after a bar, where shown). The sample as a whole holds a higher share of hits than the screen did. Calls come from the whole dose curve; as a rule, active = well fitted curve in the direction sought with a large enough effect; inconclusive = small, poorly fitted or top-dose-only effect, or another doubt; inactive = no such curve, though single readings can be large; an effect the other way counts as inactive or inconclusive.

N#CCn1cnc2sc(-c3ccccc3)cc2c1=O	none
Cc1ccc2nc(-c3ccc(C)o3)c(Nc3ccc(Cl)cc3)n2c1	none (no result: PKM2 inhibitor) | PKM2 inh dose inactive | FLuc counter inactive | PKM2 LDH couple inconclusive
Oc1ccc(-c2nc3ccc4ccccc4c3c3c2CCC3)cc1O	none
O=C(c1ccc(Cn2cc(Cl)c([N+](=O)[O-])n2)cc1)N1CCN(Cc2ccccc2)CC1	none
CCOC(=O)CSc1nc2c(sc3ccc([N+](=O)[O-])cc32)c(=O)n1Cc1ccco1	none
Cc1ccc(NC(=S)NCC23C=CC(O2)C2C(=O)N(c4ccc(C)cc4)C(=O)C23)cc1 (centres undefined)	none
CN(Cc1ccccc1)C(=O)COC(=O)c1cc(NS(=O)(=O)c2cccs2)ccc1O	none
COC(=O)c1ccc(COc2ccccc2/C=C/C(=O)c2ccc(OCC(=O)O)cc2)cc1	none
COc1ccc(-c2nc(NC(=O)c3[nH]c(C)c(C(C)=O)c3C)sc2C)cc1	none
NC(=O)/C=C\C(=O)Nc1cccc(C(F)(F)F)c1	none
O=C(Nc1nc2ccccc2n1CCOc1ccccc1)c1ccco1	none
Cc1ccc(NC(=O)C2C3C=CC4(CN(Cc5cccnc5)C(=O)C24)O3)cc1F (centres undefined)	none
CC(=O)Nc1ccc(SCC(=O)N2CCN(S(=O)(=O)c3ccccc3)CC2)cc1	none
COc1ccc(C(=O)NCc2oc(-c3ccccc3)cc2C(=O)O)cc1	none
COc1ccc(-c2ccc(=O)n(CC(=O)Nc3cccc(O)c3)n2)cc1OC	none
CCOc1ccc(C(=O)O/N=C(\N)c2ccccn2)cc1	PKM2 inhibitor 7.9µM | PKM2 inh dose 5.8µM | FLuc counter 6.5µM | PKM2 LDH couple inactive
Cc1nc(NC(=O)CSc2nnnn2Cc2ccccc2)sc1C	none
N#C/C(=C\Nc1ccc(Cl)cc1)S(=O)(=O)c1ccccn1	none
COc1cc([N+](=O)[O-])ccc1NC(=O)CSc1nccn1C	none
Cc1ccc(-c2nc3ccccn3c2Nc2ccccc2C)o1	none (no result: PKM2 inhibitor) | PKM2 inh dose inactive | FLuc counter inactive | PKM2 LDH couple 4.6µM
Cc1ccc2nc(C)cc(C(=O)N3CCCC(CO)(Cc4ccccc4C)C3)c2c1 (centres undefined)	none
O=C(CN1CCCCC1)Nc1ccc(Br)cc1[N+](=O)[O-]	none
CCOc1ccc(NC(c2ccccn2)c2oc(CO)cc(=O)c2O)cc1 (centres undefined)	none
CC(NC(=O)Cc1cccs1)c1ccccc1 (centres undefined)	none
O=C(O)CCc1ccc(-c2cccs2)n1CCc1ccccc1	none
Cc1ccc(-c2nc3ncccn3c2Nc2ccccc2C)o1	none
CC(=O)c1ccccc1OC(=O)CCN1C(=O)c2ccccc2C1=O	none
Cc1ccccc1-c1nc(-c2ccccn2)no1	PKM2 inhibitor 8.9µM | PKM2 inh dose 12µM | FLuc counter 5.2µM | PKM2 LDH couple inactive
COc1ccc(-c2nc(-c3ccccn3)no2)cc1	PKM2 inhibitor 3.5µM | PKM2 inh dose 5.8µM | FLuc counter 3.3µM | PKM2 LDH couple inactive
O=C(Nc1cc([N+](=O)[O-])ccc1N1CCCC1)c1ccco1	none
COc1cc([N+](=O)[O-])ccc1NC(=O)COC(=O)c1ccc(NC(N)=O)cc1	none
Cc1nc2cc(-c3ccccc3)sc2c(=O)n1N	PKM2 inhibitor 3.5µM | PKM2 inh dose 3.7µM | FLuc counter 2.6µM | PKM2 LDH couple inactive
Cc1ccc(-c2cc(C(=O)Nc3ccccc3C)c3ccccc3n2)o1	none
Cc1cc(NC(=O)c2ccccc2)ncc1NC(=O)c1ccco1	PKM2 inhibitor inconclusive | PKM2 inh dose 16µM | FLuc counter inconclusive | PKM2 LDH couple inactive
O=S(=O)(Nc1ccc(-n2cnnn2)cc1)c1ccc(F)c(F)c1F	none
Cc1ccc(Nc2c(-c3ccc(C)o3)nc3ncccn23)cc1	none
Cc1cc(N)n(-c2ccc(S(=O)(=O)c3ccc(C(C)C)cc3)cc2)n1	none
CC(=O)Nc1ccc(/C(C)=N/Nc2nc(Nc3cccc4ccccc34)nc(N3CCOCC3)n2)cc1	none
CCOC(=O)N1CCN(S(=O)(=O)c2ccc(OCC)cc2)CC1	none
CC(N)(C(=O)O)c1cccc(OCc2cccc(Cl)c2)c1 (centres undefined)	none
CN1CCC(N(C)CC(=O)Nc2cccc(Oc3ccccc3)c2)CC1	none
Cc1ccc(S(=O)(=O)Nc2cc(C)c(O)c(Sc3n[nH]c(C)n3)c2)cc1	none
O=C(CC(Nc1ccc(F)cc1)C(=O)OCC(=O)c1cccs1)c1ccccc1 (centres undefined)	none
C/C(=N\NC(=O)C1CCCN(S(=O)(=O)c2ccccc2)C1)c1ccccn1 (centres undefined)	none
Cc1sc2nc(CN(Cc3cccs3)C(=O)C3CC3)[nH]c(=O)c2c1C	none
Cc1ccc(NC(=O)c2ccc(Cl)c(N3C(=O)C=CC3=O)c2)cc1	none
Cc1ccc(NS(=O)(=O)c2c(C)nc3sccn3c2=O)cc1C	none
O=C(NCCN1C(=O)S/C(=C\c2cccs2)C1=O)c1ccc(=O)[nH]c1	none
COc1cccc(OCCn2cc(C(C)=O)c3ccccc32)c1	none
CCc1ccc(C2=NNC(=Nc3c(C)n(C)n(-c4ccccc4)c3=O)SC2)cc1	none
COc1ccc(Nc2nc(C)cc(C)c2C(N)=O)c(OC)c1	none
COc1ccc(OCC(O)CNS(=O)(=O)c2cccc(Cl)c2)cc1 (centres undefined)	none
COc1ccc(-c2ccc(Nc3ccc(C(=O)N4CCOCC4)cc3)nn2)cc1OC	none
Cc1ccc(-n2[nH]c(C)c(/C=N/c3ccccn3)c2=O)cc1	PKM2 inhibitor 11µM | PKM2 inh dose inconclusive | FLuc counter inconclusive | PKM2 LDH couple inactive
CS(=O)(=O)N1CCN(c2ccc([N+](=O)[O-])c(NCc3cccnc3)c2)CC1	none
N/C(=N\OC(=O)c1ccccc1)c1ccccn1	PKM2 inhibitor 4µM | PKM2 inh dose 9.2µM | FLuc counter 4.1µM | PKM2 LDH couple inactive
COc1ccc(-c2nc3ccccn3c2Nc2ccccc2C)cc1	none (no result: PKM2 inhibitor) | PKM2 inh dose inconclusive | FLuc counter inactive | PKM2 LDH couple inactive
O=S(=O)(/N=C(/Nc1ccc(Cl)cc1Cl)c1ccccc1)c1cccs1	none
CC1=NNC(=O)/C1=C\c1cn(-c2ccccc2)nc1-c1ccccc1	none
Cc1ccccc1-n1nnnc1SCc1cc(=O)n2ccsc2n1	none
COc1ccc(-c2cn3ccccc3n2)cc1OC	PKM2 inhibitor 8.9µM | PKM2 inh dose inconclusive | FLuc counter inconclusive | PKM2 LDH couple inconclusive
O=c1c2cc(Cl)ccc2[nH]c(=S)n1Cc1cccs1	none
Cc1ccc(S(=O)(=O)NCCc2ccncc2)cc1C	none
Cc1ccc(CNC(=O)C2(CC(C)C)C=CCN2C(=O)c2ccccc2)o1 (centres undefined)	none

Assay outcomes (PubChem)
